# Measured values from the supplement of paper PMC10646978.
# ± gives the standard deviation.
# Assays:
# Conditions in all cases: modulator concentration 10 µM
# [1] = test system: RAW-Dual (murine macrophage reporter line); test: NF-kB reporter (SEAP) activity fold change vs agonist alone; higher = enhanced NF-kB activity
# How it was run: (§1)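 Overnight stimulation with a PRR agonist followed pre-incubation for 1 hour at 37 °C with compound at 10 μM final. This was done in RAW-Dual murine macrophage reporter cells seeded at 50 000 per well in 384-well plates. NF-κB (SEAP, QUANTI-Blue absorbance at 620 nm) and IRF (Lucia luciferase, QUANTI-Luc luminescence) were read from the supernatant. Each reporter's fold change relative to the mean agonist-only control on the same plate was averaged over replicate plates.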
# [2] = test system: RAW-Dual (murine macrophage reporter line); test: IRF reporter (Lucia luciferase) activity fold change vs agonist alone; higher = enhanced IRF activity
# How it was run: as §1
# [3] = test system: RAW-Dual (murine macrophage reporter line); test: viability score (confluency relative to resting cells, overnight) (fraction); higher = more viable, active = viable (0.7 or more)
# How it was run: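 Confluency was the readout: RAW-Dual macrophages were imaged with IncuCyte after an overnight exposure to compound at 10 μM final. IncuCyte software produced two masks over all imaged wells. The viability score expresses confluency against resting cells, and both masks had to exceed 70% of resting cells for a compound to meet the cutoff.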
# [4] = agonist: CpG ODN 1826 0.5 ug/mL
SMILES,"NF-kB reporter [1, 4]",NF-kB reporter ([1]; agonist: LPS 0.1 ug/mL),NF-kB reporter ([1]; agonist: MPLA […]),IRF reporter ([2]; agonist: 3'3'-cGAMP 10 ug/mL),IRF reporter ([2]; agonist: LPS 0.1 ug/mL),IRF reporter ([2]; agonist: MPLA […]),viability score [3]
CC1CC(=O)C2=C(C1)OC(N)=C(C#N)C2c1ccc(F)cc1 (centres undefined),0.894 ± 0.09,1.01 ± 0.1,0.935 ± 0.066,0.874 ± 0.053,1.08 ± 0.077,1.13 ± 0.2,0.982 (active)
Cc1nc(Nc2ncc(C(=O)Nc3c(C)cccc3Cl)s2)cc(N2CCN(CCO)CC2)n1.O,1.55 ± 0.37,0.307 ± 0.025,0.644 ± 0.041,0.0905 ± 0.0031,0.536 ± 0.063,0.656 ± 0.081,0.492 (inactive)
O=S1(=O)N=C(Oc2ccc3ccccc3c2)c2ccccc21,0.889 ± 0.15,1.23 ± 0.1,1.22 ± 0.21,0.91 ± 0.063,0.942 ± 0.14,0.991 ± 0.11,0.992 (active)
O=C(NCCCn1ccc2cccnc21)c1cccc(Br)c1,0.84 ± 0.042,1.12 ± 0.088,0.937 ± 0.045,0.839 ± 0.081,1.06 ± 0.12,1.03 ± 0.23,0.98 (active)
COC(=O)C1=C(C)N(c2ccc(Br)cc2)C(=O)C1=Cc1ccc(O)cc1,1.12 ± 0.088,0.956 ± 0.1,0.93 ± 0.057,0.468 ± 0.035,1.31 ± 0.16,1.05 ± 0.065,1.01 (active)
COc1ccc(CC(=O)N2CCC(N3CCC(OC)CC3)CC2)cc1OC,0.965 ± 0.063,1.09 ± 0.087,0.893 ± 0.041,0.949 ± 0.05,1.02 ± 0.11,1.08 ± 0.35,0.974 (active)
CCOC(=O)OC(C)OC1=C(C(=O)Nc2ccccn2)N(C)S(=O)(=O)c2ccccc21 (centres undefined),1.12 ± 0.15,1.28 ± 0.25,0.995 ± 0.056,0.948 ± 0.029,1.37 ± 0.34,1.32 ± 0.12,0.989 (active)
CCN(CC)CCCC(C)Nc1c2ccc(Cl)cc2nc2ccc(OC)cc12 (centres undefined) [Prestw-318],0.0785 ± 0.011,0.167 ± 0.04,0.447 ± 0.051,0.0346 ± 0.0049,1.19 ± 0.22,0.939 ± 0.22,0.825 (active)
O=C(c1cccs1)c1nc2c(n1O)CCCCC2,1.01 ± 0.079,1.02 ± 0.076,0.967 ± 0.069,0.992 ± 0.056,1.17 ± 0.18,0.858 ± 0.085,0.899 (active)
Cc1ccc2[nH]c3nc(NN)nnc3c2c1,1.03 ± 0.079,0.929 ± 0.077,0.967 ± 0.024,0.913 ± 0.05,0.998 ± 0.077,0.836 ± 0.071,1 (active)
O=C(Nc1ccc(NS(=O)(=O)c2ccccc2)cc1)c1ccco1,1.12 ± 0.14,0.922 ± 0.13,0.998 ± 0.035,0.879 ± 0.14,0.818 ± 0.035,0.823 ± 0.095,1 (active)
CCCCCOC(=O)CSc1nnc(-c2ccc(Cl)cc2Cl)o1,0.957 ± 0.076,0.981 ± 0.083,0.99 ± 0.048,1.07 ± 0.23,1.04 ± 0.051,1.02 ± 0.14,1 (active)
CN1CCC(=C2c3ccccc3C=Cc3ccccc32)CC1 [Prestw-103],0.516 ± 0.038,0.833 ± 0.056,1.01 ± 0.053,0.72 ± 0.067,0.905 ± 0.1,0.915 ± 0.12,0.293 (inactive)
CC(=NOCON=C(C)c1ccc(F)cc1F)c1ccc(F)cc1F,0.843 ± 0.067,0.907 ± 0.062,0.974 ± 0.086,0.991 ± 0.05,1.39 ± 0.085,1.53 ± 0.15,1 (active)
CN(C)CCC(c1ccc(Cl)cc1)c1ccccn1.O=C(O)/C=C\C(=O)O (centres undefined),1.02 ± 0.14,1.08 ± 0.23,1.1 ± 0.13,0.799 ± 0.042,1.23 ± 0.14,1.11 ± 0.085,0.995 (active)
O=C(Nc1cc(C(F)(F)F)cc(C(F)(F)F)c1)c1ccc([N+](=O)[O-])cc1,0.977 ± 0.09,1.03 ± 0.14,1.02 ± 0.063,0.998 ± 0.03,1.42 ± 0.14,1.05 ± 0.075,1.01 (active)
C=C1C(=O)O[C@@H]2[C@H]3O[C@]3(C)CC/C=C(\C)CC[C@@H]12 [Prestw-550],0.314 ± 0.019,0.312 ± 0.036,0.108 ± 0.0071,0.0909 ± 0.0037,0.0437 ± 0.0043,0.0367 ± 0.005,0.495 (inactive)
N=C1NC(=O)C(=Cc2ccc(-c3ccc(F)cc3)o2)S1,0.507 ± 0.047,0.632 ± 0.042,0.964 ± 0.043,1.02 ± 0.17,0.989 ± 0.15,0.798 ± 0.13,1 (active)
CCOc1cc(C=C2SC(=S)N(CCS(=O)(=O)O)C2=O)ccc1O,0.952 ± 0.087,1.04 ± 0.077,0.951 ± 0.15,0.925 ± 0.027,1.28 ± 0.14,0.997 ± 0.2,1.02 (active)
Cl.OC(CCN1CCCC1)(c1ccccc1)C1CCCCC1 (centres undefined),0.822 ± 0.28,1.13 ± 0.061,1.12 ± 0.088,0.625 ± 0.025,1.07 ± 0.14,1.18 ± 0.26,0.976 (active)
O=C(Nc1nc(CC(=O)N2CCOCC2)cs1)c1ccccc1,1.02 ± 0.073,1.02 ± 0.09,0.941 ± 0.14,0.995 ± 0.053,1.24 ± 0.087,1.29 ± 0.1,1.01 (active)
COc1cc(C=NN2C(=O)c3cccc4cccc(c34)C2=O)cc(Br)c1OC,1.02 ± 0.08,1.12 ± 0.062,0.967 ± 0.062,1.01 ± 0.032,1.51 ± 0.29,1.13 ± 0.17,1.01 (active)
CN(C)CCC=C1c2ccccc2CCc2ccccc21.Cl,0.903 ± 0.19,1.26 ± 0.48,1.21 ± 0.17,0.423 ± 0.017,1.31 ± 0.44,1.12 ± 0.084,0.412 (inactive)
O=C(Nc1ccccc1)NC1CCS(=O)(=O)C1 (centres undefined),1.02 ± 0.096,1.09 ± 0.1,0.998 ± 0.042,0.97 ± 0.054,0.889 ± 0.16,0.88 ± 0.18,0.995 (active)
c1ccc2[nH]c(-c3cscn3)nc2c1,1.14 ± 0.16,1.16 ± 0.21,0.915 ± 0.055,0.81 ± 0.037,1.17 ± 0.17,1.04 ± 0.13,0.995 (active)
Cc1cc(Cl)ccc1NC(=O)c1ccc(CN2CCN(c3ccccc3)CC2)cc1,0.684 ± 0.053,0.999 ± 0.07,0.978 ± 0.085,0.803 ± 0.037,1.07 ± 0.069,1.2 ± 0.11,1.02 (active)
COc1ccc(OC)c(S(=O)(=O)NCC2CC(=O)N(c3ccc(Cl)cc3)C2)c1 (centres undefined),0.857 ± 0.039,0.968 ± 0.12,0.911 ± 0.052,0.762 ± 0.035,1.27 ± 0.23,1.21 ± 0.35,1.01 (active)
